According to PubChem BioAssay AID1347156 (National Center for Advancing Translational Sciences (NCATS), 2019):
Records with an inconclusive call do not appear. Where a call stands in place of a potency, no number is given. Active and inactive are the calls of the source. The call rests on the fitted dose curve; in most records, active means well fitted cell-killing curve with a large enough effect; inconclusive means small, poorly fitted or top-dose-only effect; inactive means flat fitted curve, though single readings scatter.

Test: DAPI mCherry counterscreen qHTS for Zika virus inhibitors; further: nearly all actives have a fitted effect of over 55% in size
Method in brief: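 Imaging read-out after fixation and Hoechst nuclear staining: percent infection from mCherry-positive cells (above 3 SD of negative controls) and nuclear counts. Setup: Vero cells pre-plated overnight, compound added, infected with ZIKV-mCherry (MOI 1), 48-72 hrs, 37 degrees C.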
Potency means the concentration at half of the fitted maximal effect.

Row | Compound | Potency
1 | Cc1ccc(-c2nnc(Nc3ccc(S(N)(=O)=O)cc3)c3ccccc23)cc1S(=O)(=O)N1CCOCC1 | inactive
2 | C[C@@H](NC(=O)c1ccc(Cl)cc1)c1c(-c2ccc(F)cc2)noc1C(=O)O | inactive
3 | COc1cnc(-c2ccc(Cn3c(CC(C)(C)C(=O)O)c(SC(C)(C)C)c4cc(OC[C@@H]5Cc6ccccc6N5C(C)=O)ccc43)cc2)nc1 | 15.8 µM (active)
4 | N#Cc1c(O)c2c(-c3ccc(-c4ccccc4O)cc3)csc2[nH]c1=O | inactive
5 | COC(=O)c1ccc([C@H]2Nc3ccc(S(=O)(=O)Nc4ccc(C)cc4)cc3[C@H]3C=CC[C@H]32)cc1 | inactive
6 | C/C(=C\c1ccc(C(=O)O)cc1)c1ccc2c(c1)C(C)(C)CCC2(C)C | 20 µM (active)
7 | CC(C)c1cccc2c(-c3ccccc3)cc(-c3ccc(-c4ccc(C(=O)O)cc4)[nH]3)nc12 | 25.1 µM (active)
8 | CN(C)[C@@H]1C(=O)C(C(=O)NCN2CCCC2)=C(O)[C@@]2(O)C(=O)C3=C(O)c4c(O)cccc4[C@@](C)(O)C3C[C@@H]12 (some centres not stated) | inactive
9 | O=C(O)c1c(Sc2ccccc2)c2cc(Cl)ccc2n1Cc1ccc(Cl)cc1 | 12.6 µM (active)
10 | CC1(C(=O)O)NCCc2cc(O)c(O)cc21 (configuration not stated) | inactive
11 | Cc1cc(-c2ccc(N=Nc3c(S(=O)(=O)O)cc4cc(S(=O)(=O)O)cc(N)c4c3O)c(C)c2)ccc1N=Nc1c(S(=O)(=O)O)cc2cc(S(=O)(=O)O)cc(N)c2c1O | inactive
12 | CC1CCC(C(=O)N(c2cc(C#CC(C)(C)C)sc2C(=O)O)C2CCC(O)CC2)CC1 (configuration not stated) | 25.1 µM (active)
13 | CCCCCc1ccc(/C=C/C(=O)Nc2cc(Cl)ccc2C(=O)O)cc1 | 35.5 µM (active)
14 | Cc1ccc(-n2[nH]c(C)c(N=Nc3cccc(-c4cccc(C(=O)O)c4)c3O)c2=O)cc1C | 14.1 µM (active)
15 | CC(C)C1=CCC(C)(O)C(OC2OC(CO)C(O)C(O)C2O)C1 (configuration not stated) | inactive
16 | COc1cc(C(=O)NS(=O)(=O)c2ccccc2C)ccc1Cc1cn(C)c2ccc(NC(=O)OC3CCCC3)cc12 | 35.5 µM (active)

Row | Compound | Potency
17 | COc1cc(Nc2nc3ccccc3nc2NS(=O)(=O)c2ccc(NC(=O)c3ccc(OC)c(C)c3)cc2)cc(OC)c1 | 6.31 µM (active)
18 | O=c1c(O)c(Br)ccc2c(Br)c(O)c(O)c(O)c12 | inactive
19 | O=c1c(O)c(-c2ccc(O)c(O)c2)oc2cc(O)cc(O)c12 | inactive
20 | O=C(OCc1cc(=O)n2nc(C3CC3)sc2n1)c1ccc(NC(=O)c2ccccc2Cl)cc1 | inactive
21 | Cc1nc(N=Nc2cc(S(=O)(=O)O)c3cc([N+](=O)[O-])cc(S(=O)(=O)O)c3c2)c(COP(=O)(O)O)c(C=O)c1O | inactive
22 | O=C(Nc1cccc(C(=O)OCc2cc(=O)n3nc(C4CC4)sc3n2)c1)c1cccc(F)c1 | inactive
23 | CCOC(=O)c1ccc(Nc2nc3ccccc3nc2NS(=O)(=O)c2ccc(Cl)cc2)cc1 | 7.94 µM (active)
24 | Fc1cc(C2=Nn3c(COc4ccc(Cl)cc4Cl)nnc3S/C2=C\c2ccc(-c3ccc(Cl)cc3)o2)c(Cl)cc1Cl | inactive
25 | CCN(Cc1cccc(S(=O)(=O)O)c1)c1ccc(C(=C2C=CC(=[N+](CC)Cc3cccc(S(=O)(=O)O)c3)C=C2)c2ccc(O)cc2S(=O)(=O)O)cc1 | inactive
26 | Cc1c(C2(c3cc(C(C)C)c(O)c(Br)c3C)OS(=O)(=O)c3ccccc32)cc(C(C)C)c(O)c1Br | inactive
27 | O=C(O)c1cc(N(Cc2ccc(C3CCCCC3)cc2)C(=O)c2ccc(Oc3ccccc3)cc2)ccc1O | 35.5 µM (active)
28 | Nc1c(S(=O)(=O)O)cc(Nc2ccc(Nc3nc(Cl)nc(Nc4ccc(S(=O)(=O)O)cc4)n3)c(S(=O)(=O)O)c2)c2c1C(=O)c1ccccc1C2=O | inactive
29 | CN(Cc1ccc(C(=O)O)cc1)c1ccc(OCc2c(-c3c(Cl)cccc3Cl)noc2C2CC2)nc1C(F)(F)F | 15.8 µM (active)
30 | O=C(Nc1cccc(C(=O)Nc2ccc(S(=O)(=O)O)c3cc(S(=O)(=O)O)cc(S(=O)(=O)O)c23)c1)Nc1cccc(C(=O)Nc2ccc(S(=O)(=O)O)c3cc(S(=O)(=O)O)cc(S(=O)(=O)O)c23)c1 | inactive
31 | Nc1ncnc2c([C@@H]3N[C@H](CO)[C@@H](O)[C@H]3O)c[nH]c12 | inactive
32 | O=c1c(O)c(-c2ccc(O)cc2O)oc2cc(O)cc(O)c12 | inactive
